Shown are actives, neighbours in structure and some others; about 2.8% of the full set was active somewhere.
NR1D1 modulator: Rev-erb alpha (human) modulation; 370,000 tested, 0.79% active; Rev-erbα–FITC-DNA binding, fluorescence polarization, 90 min; activity, % at 10 µM; P20393;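 active = activity above about 14%, limit read from the data; passing the limit was not always enough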
PG9 binder: binds the HIV-1 gp120 antibody PG9. inhibition, % at 6.7 µM. TR-FRET gp120-PG9 antibody binding. 360,000 tested, 0.43% active; in the data active = inhibition above about 8.5%
GASC-1 inh: blocks human GASC-1 demethylase activity | Q9H3R0 | GST-JMJD2C(1-420) H3K9me3 demethylation, DELFIA europium | inhibition, % at 2.35 µM | 330,000 tested, 0.069% active | AID 2099;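 active = more than half of a compound's replicate wells show inhibition beyond 50%, single wells judged on their own value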;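 also: signal counts dimethyl H3K9 product captured on neutravidin plate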
Target sequence (Q9H3R0 1-420 limits assumed): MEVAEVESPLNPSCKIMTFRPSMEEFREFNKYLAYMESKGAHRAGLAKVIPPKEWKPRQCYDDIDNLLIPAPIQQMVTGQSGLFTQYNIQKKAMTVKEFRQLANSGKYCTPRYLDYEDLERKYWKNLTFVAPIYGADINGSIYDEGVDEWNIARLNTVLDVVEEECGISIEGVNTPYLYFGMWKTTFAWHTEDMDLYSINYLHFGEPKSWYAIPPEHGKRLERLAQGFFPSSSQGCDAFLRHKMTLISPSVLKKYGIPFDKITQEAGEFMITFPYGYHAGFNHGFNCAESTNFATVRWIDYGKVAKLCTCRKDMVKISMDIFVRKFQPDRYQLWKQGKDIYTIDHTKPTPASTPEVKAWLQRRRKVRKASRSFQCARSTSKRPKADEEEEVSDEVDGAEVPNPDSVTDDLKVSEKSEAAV
PP1 inh: counter-screen for PP5 inhibitors: inhibitors of human PP1-alpha. P62136. purified PP1alpha, OMFP fluorescence. inhibition, % at 6.7 µM. 320,000 tested, 0.9% active;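 active = inhibition above the mean inhibition of all tested compounds plus 3 SD, computed separately for each screening campaign, cut at about 15% in these data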
proKLK7 act: activators of human kallikrein-7 zymogen; 370,000 tested, 0.9% active; P49862; activation, % at 7 µM; AID 652039; purified proKLK7, EDANS-DABCYL substrate fluorescence; 100% is mature enzyme control, 0% vehicle;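 active = activation above the mean of all tested compounds plus 3 SD, computed per campaign excluding outliers beyond control limits, cut at about 13% in these data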
Target sequence (P49862 whole entry, looked up): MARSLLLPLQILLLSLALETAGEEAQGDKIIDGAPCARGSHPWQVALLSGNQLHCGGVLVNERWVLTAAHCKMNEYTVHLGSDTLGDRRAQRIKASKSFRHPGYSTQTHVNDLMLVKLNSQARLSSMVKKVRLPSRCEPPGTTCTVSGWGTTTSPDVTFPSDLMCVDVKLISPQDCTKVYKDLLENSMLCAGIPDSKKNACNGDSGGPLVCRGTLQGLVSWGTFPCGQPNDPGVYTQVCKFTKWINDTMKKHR
PP5 primary: PP5 (human) phosphatase inhibition | P53041 | purified PP5c, OMFP substrate fluorescence | inhibition, % at 6.7 µM | 320,000 tested, 0.18% active;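 active = inhibition above the campaign's mean inhibition across all tested compounds plus 3 SD, cut at about 9.5% in these data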
PP1 inh confirm: human PP1 phosphatase inhibition, confirmation; AID 2358; inhibition, % at 6.7 µM; purified PP1alpha, OMFP substrate fluorescence; 1,900 tested, 52% active; shares compounds with PP1 inh;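 active = mean PP1 inhibition above a set limit taken from the earlier primary screen, cut at about 15% in these data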
PP5 counter: inhibits human PP5 phosphatase in PP1 counter-screen. shares compounds with PP1 inh. purified PP5c, OMFP fluorescence. inhibition, % at 6.7 µM. 1,900 tested, 4% active. AID 2360;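 active = mean PP5 inhibition over triplicate wells above about 9.5% taken from the earlier PP1 screen, limit read from the data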
Hits are given with their value; n = inactive; u = inconclusive; x = not tested or not shown.

SMILES | NR1D1 modulator | PG9 binder | GASC-1 inh | PP1 inh | proKLK7 act | PP5 primary | PP1 inh confirm | PP5 counter
COc1cc(/C=C2\SC(=O)N(CC(=O)Nc3ccc(C)cc3)C2=O)cc(Cl)c1OCC(=O)O | n | n | n | 43 | n | n | 46 | n
O=C(Nc1nc(-c2cccs2)c(-c2ccccc2)s1)c1ccco1 | n | n | n | n | n | n | x | x
CCn1c2ccccc2c2cc(C=Nn3c(-c4ccccc4C)n[nH]c3=S)ccc21 | n | x | x | x | n | x | x | x
O=C(O)C1Nc2c(O)cc(Cl)c([N+](=O)[O-])c2C2C=CCC12 (stereo not drawn) | n | n | n | 42 | n | n | n | n
C#CCOCCOCCOCCNc1nc(N2CCN(C(=O)CCCCCCCCCCNC(=O)[C@H](CCCCN)n3cc(CCCC(=O)O)nn3)CC2)nc(N2CCN(C(=O)CCCCCCCCCCNC(=O)[C@H](CCCN=C(N)N)n3cc(C[C@@H](C)CC)nn3)CC2)n1 | x | x | n | 42 | x | n | n | n
COc1ccccc1N=Nc1ccc(O)c2ncccc12 | n | n | n | 19 | n | n | 16 | n
CCOC(=O)c1ccc(CNC(=O)CSc2nnc(-c3ccncc3)o2)cc1 | n | n | n | n | n | n | x | x
O=C(N/N=C/c1cc2ccccc2nc1Cl)/C(=C/c1cccs1)NC(=O)c1ccccc1 | n | n | n | 18 | n | n | n | n
CCCCC(=O)NC(c1ccc(N(CC)CC)cc1)c1ccc2cccnc2c1O (stereo not drawn) | n | n | n | 35 | n | n | 24 | n
Cc1ccccc1N1CCN(C2=Nc3ccccc3Sc3ccccc32)CC1 | n | x | x | x | n | x | x | x
COc1ccc(/C=C/C(=O)Oc2ccc(/C=N/NC(=O)COc3c(C)cccc3C)cc2)cc1 | n | n | n | n | n | n | x | x
C=CCn1c(SCc2cc(C(C)=O)ccc2OCC)nc2ccccc2c1=O | n | n | n | n | n | n | x | x
O=c1[nH]n2c(=O)c3c([nH]c2c1N=Nc1cccc(C(F)(F)F)c1)CCCC3 | n | n | n | 26 | n | n | 24 | n
CCC(C)CNC(=O)CN1C(=O)C2CCCCN2C(=O)c2ccccc21 (stereo not drawn) | n | x | x | x | n | x | x | x
CCCCC(=O)NC(c1ccc(N(C)C)cc1)c1ccc2cccnc2c1O (stereo not drawn) | n | n | n | 29 | n | n | 21 | n
COc1ccc(/C=N\NC(=O)c2ccc([N+](=O)[O-])cc2)cc1COc1c(F)c(F)cc(F)c1F | n | n | n | x | n | x | x | x
C#CCOCCOCCOCCNc1nc(N2CCN(C(=O)[C@H](CCCCN)n3cc(CCCC)nn3)CC2)nc(N2CCN(C(=O)[C@H](Cc3ccc(O)cc3)n3cc(CCO)nn3)CC2)n1 | x | x | n | 21 | x | n | n | n
COc1cccc2cc(C(=O)C3=C(O)C(=O)N(CCN4CCOCC4)C3c3ccc(C(C)(C)C)cc3)oc12 (stereo not drawn) | n | n | n | 21 | n | n | 27 | n
CCNC(=O)Nc1ccc2c(c1)C(=O)N(C)[C@H]1CC[C@@H](CC(=O)OC)O[C@H]1CO2 | n | x | x | x | n | x | x | x
C1=C(c2ccccc2)Nc2ncnn2C1c1ccccc1 (stereo not drawn) | n | n | n | n | n | n | x | x
COc1ccc(NC(=O)C2C3CCC(O3)C2C(=O)O)c(C)c1 (stereo not drawn) | n | n | n | 62 | n | 65 | n | 27
C[C@@H]1COc2cccc(N3CCCC3)c2S(=O)(=O)N1 | n | n | x | x | n | x | x | x
O=C(CSC(=S)N1CCOCC1)Nc1nc(-c2ccccc2)c(-c2ccccc2)o1 | n | n | n | 18 | n | n | n | n
Cn1c(=O)oc2cc(S(=O)(=O)Nc3cccc(C(=O)O)c3)ccc21 | n | n | n | 42 | n | n | n | n
CCN(Cc1ccccc1)S(=O)(=O)c1ccc(C(=O)N(CCCN(C)C)c2nc3c(C)c(C)ccc3s2)cc1 | n | n | u | 19 | n | n | n | n
SMILES | NR1D1 modulator | PG9 binder | GASC-1 inh | PP1 inh | proKLK7 act | PP5 primary | PP1 inh confirm | PP5 counter
N#CCCN(C(=O)COC(=O)CCN=C1NS(=O)(=O)c2ccccc21)c1ccc(F)cc1 | n | n | n | 39 | n | n | n | n
N#Cc1ccccc1NC(=O)COC(=O)c1ccc2c(c1)OCCO2 | n | n | n | n | n | n | x | x
O=S(=O)(c1ccccc1F)n1c(CN2CCOCC2)nc2ccccc21 | n | x | x | x | n | x | x | x
C#CCOCCOCCOCCNc1nc(N2CCN(C(=O)CCCCCCCCCCNC(=O)[C@H](CCCCN)n3cc(CCO)nn3)CC2)nc(N2CCN(C(=O)CCCCCCCCCCNC(=O)[C@H](CCCCN)n3cc(CCO)nn3)CC2)n1 | x | x | x | 18 | x | n | n | n
O=C(C1=C(O)C(=O)N(CCN2CCOCC2)C1c1ccc(Br)cc1)c1cc2ccccc2o1 (stereo not drawn) | n | n | n | 23 | n | n | n | n
CCCCCCC(=O)NC1CCCCN(Cc2ccc(C)cc2)C1=O (stereo not drawn) | n | x | x | x | n | x | x | x
O=C1c2cccc3cccc(c23)C(=O)N1CC1CCN(CC(O)COc2ccc3ccccc3c2)CC1 (stereo not drawn) | n | n | n | 34 | n | n | n | n
O=C1NC(=O)C2C3C=CC(C12)C1C(=O)NC(=O)C31 (stereo not drawn) | n | n | x | x | n | x | x | x
COC(=O)[C@]12C[C@H](CC(=O)NCCCCc3ccccc3)C(=O)N(Cc3ccccc3)C1=C[C@H](COCc1ccccc1)O[C@@H]2C | n | x | x | x | n | x | x | x
O=C(O)c1ccc(Cl)c(NC(=S)NC(=O)c2ccccc2[N+](=O)[O-])c1 | n | n | n | 18 | n | n | n | n
N#Cc1ccsc1NC(=O)COC(=O)C1=NNC(=O)CC1 | n | n | n | 19 | n | n | n | n
Cc1cc(-c2nc3ccccc3[nH]2)ccc1N | n | n | n | n | n | n | x | x
Cc1cc(C(=O)N2CCCC(Nc3ccc(C(C)C)cc3)C2)nn1C (stereo not drawn) | n | n | n | 47 | n | n | n | n
COC(=O)CSc1cnc2ccccc2n1 | n | n | n | n | n | n | x | x
COC(=O)C1=C(C)N(C)C(=NCc2ccc(OC)cc2)NC1c1cccc(F)c1 (stereo not drawn) | n | n | x | x | n | x | x | x

Source: PubChem BioAssay
